Reference: PubChem BioAssay AID488899 (Broad Institute, 2010)
The whole screen tested about 330,000 compounds, of which about 2,800 (0.85%) were called active.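 How the source made its calls: active means mean inhibition across replicates of 60% or more, whatever share of single replicates reaches that level; inconclusive means some that reach 60%, reason not given; inactive means mean inhibition across replicates below 60%.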 This excerpt belongs to a sample that is enriched for actives.

Assay: MITF transcriptional activity suppression – cell-based, SK-MEL-5, single point, luciferase, primary screen (AID 488899)
Conditions: SK-MEL-5 TRPM1 promoter luciferase, 24 h; at 12.5 µM; stronger effect = higher value

inhibition, inactive:
COc1ccc(CCN2C(=O)CC(N3CCC(C(N)=O)CC3)C2=O)cc1OC (configuration not stated) 18.7%
COc1ccc(C(=O)CCC(=O)Nc2ccc(Cl)cc2)cc1 -4.44%
Cc1ccccc1-c1n[nH]c(=S)n1/N=C/c1ccc(-c2ccccc2Br)o1 10.7%
Fc1ccccc1/C=N/Nc1cc(N2CCCCC2)ncn1 -35%
O=c1oc2ccccc2c(=O)c2ccccc12 -0.811%
CCN(CC)S(=O)(=O)c1ccc(NC(=O)c2cnc(C)cn2)cc1 10.2%
COc1cccc(Oc2ccc(N)cc2)c1 -4.14%
COc1ccc(C2NCCCC2c2ccccc2)cc1 (configuration not stated) 14.7%
CCCOc1ccc(/C=N/NC(=O)C2CC2)c(OCCC)c1 -7.21%
O=C(NNC(=S)NCCCN1CCOCC1)c1ccncc1 -1.68%
CN(C)CCNC(=O)Nc1cccc(Cl)c1Cl 5.71%
Cc1ccc(Cl)cc1N1CCN(C(=O)c2cccc3c(=O)c(C)c(-c4ccccc4)oc23)CC1 9.36%
CCOC(=O)N1CCN(C(=O)C2CCCN(c3ncnc4c3sc3cccc(F)c34)C2)CC1 (configuration not stated) 28.8%
CC(C)C[C@@H](NC(=O)[C@H]1CCCN1C(=O)Cc1ccccc1)C(N)=O 0.4%
O=C(NCC(=O)N1CCCCCCC1)c1ccccc1Cl -25.1%
CCCOc1ccc(C(=O)CCC(=O)OC(C)C(=O)Nc2ccc(NC(C)=O)cc2)cc1 (configuration not stated) -26%
COc1ccc(C(=O)N[C@H](C(=O)NCc2ccccc2)C(C)C)cc1 9.58%
COc1ccccc1-c1nnc2n1N=C(c1ccc(OC(F)F)c(OCC3CC3)c1)CS2 -4.86%
O=C(NCC1(N2CCCCC2)CCCCC1)c1cccc(S(=O)(=O)Nc2ccccc2Cl)c1 -26.7%
CN(CC(=O)NCCc1ccc(F)cc1)CC(=O)Nc1ccc(F)c(F)c1F 19.3%
NC(=O)C1CCN(C(=O)c2cc(S(=O)(=O)N3CCN(c4ccccc4)CC3)ccc2Cl)CC1 4.66%
CSc1ncc(Cl)c(C(=O)Nc2cc(C)ccc2C)n1 18.6%
O=C(O)CN1c2cccc3cccc(c23)S1(=O)=O 13.3%
COc1cc(CCC(=O)N2CCN(c3ccccc3Cl)CC2)cc(OC)c1OC 7.49%
COC(=O)Cc1nc2c(N)nc(N)nc2[nH]c1=O 3.9%
CC(=O)NCCNC(=O)c1cc(-c2cccc3ccccc23)nc2ccccc12 9.13%
O=C(Cn1ccc2cc(S(=O)(=O)N3CCCC3)ccc21)NCc1ccccc1 -7.14%
Cn1c(=S)sc2ccc3ccccc3c21 0.517%
c1ccc(-c2ccc(OCCN3CCOCC3)cc2)cc1 -61.1%
COc1ccc(/C=C2\SC(=S)N(CCCC(=O)NC3CCCC3)C2=O)cc1OC 37.5%
COc1ccc(C(C[N+](=O)[O-])n2nc(C)cc2C)cc1 (configuration not stated) 27.2%
CCOCCCn1c(NN)nc2ccccc2c1=O 10.3%
CCCOc1cccc(C(=O)Nc2nnn(CCC)n2)c1 -31.2%
NC(=O)C1CCN(C(=O)c2ccc(-c3ccccc3)cc2)CC1 -7.15%
O=C1[C@@H](c2ccccc2)[C@@H](c2ccccc2)N1c1cccnc1 -10.4%
COc1ccc(S(=O)(=O)N2CCOCC2)cc1NC(=O)Cc1coc2cc(C)ccc12 5.65%
CCOc1ccc(NC(=O)CSc2ncnc3c2sc2ccccc23)cc1 4.52%
CC(C)CN1CC(C)C(=O)N(c2ccccc2)C1=S (configuration not stated) -5.49%
CC(=O)N1CCc2ccc(N)cc21 6.31%
CC(OC(=O)CNC(=O)c1ccc(Cl)c([N+](=O)[O-])c1)C(=O)NCc1ccco1 (configuration not stated) -4.83%
CCN(CC(=O)Nc1ccc(OC)cc1)C(=O)CSCc1ccc(C)cc1 -0.141%
CC[C@]12c3[nH]c4ccc(Cl)cc4c3CCN1C(=O)[C@@H](CC(=O)NCCCOC)C[C@@H]2C(=O)N1CCN(C(=O)c2ccco2)CC1 -7.5%
CCN(CC)CCn1c2ccc(Cl)cc2c2nc(C)sc21 6.02%
CC(=O)c1ccc(S(=O)(=O)N2CCN(c3nc4c(C)c(C)ccc4cc3C#N)CC2)cc1 3.2%
Cc1ccc(S(=O)(=O)CC(=O)Nc2nnc(C)s2)cc1 7.41%
Cc1cccc(/C(N)=N/OC(=O)c2ccccc2Cl)c1 -7.17%
CCOc1ccc(CNC(=O)C2CCCN(c3nnc(C)c4c(C)n(-c5ccccc5)nc34)C2)cc1 (configuration not stated) 48.5%
O=C(N/N=C/c1cccc(OCc2ccccc2)c1)c1ccc(Br)o1 4.51%
CCOC(=O)c1ccc(NC(=O)c2c(N)n(C)c(=O)[nH]c2=O)cc1 -48.3%
CC(=O)N(OCc1ccc(OC(C)C)c(Cl)c1)C(C)=O -2.52%
NC(=O)C1(N2CCCCC2)CCN(C(=O)c2ccc(C#Cc3ccccc3)o2)CC1 10.7%
COc1ccc(S(=O)(=O)N2CCCC2CNC(=O)C(=O)NC2CC2)cc1 (configuration not stated) -5.39%
Cc1cccc(N(C(=O)Cn2nnc(-c3ccc(C)o3)n2)C(C(=O)NC2CCCC2)c2ccncc2)c1 (configuration not stated) 3.32%
CC(=O)c1nc2ccccc2n1Cc1ccccc1 3.29%
O=C(CN1CCN(S(=O)(=O)c2ccc(Br)cc2)CC1)Nc1ccccc1C(=O)c1ccccc1 -0.0235%
COc1ccc2oc(N)nc2c1 7.49%
Cc1cc([N+](=O)[O-])c(=O)[nH]c1C -0.774%
CC(=O)N(CC(O)CO)c1c(I)c(C(=O)NCC(O)CO)c(I)c(C(=O)NCC(O)CO)c1I (configuration not stated) -3.11%
O=C(C1CC(=O)N(C2CCCC2)C1)N1CCN(c2cccc(C(F)(F)F)c2)CC1 (configuration not stated) 3.91%
CCCCN1CC(CO)Oc2cccc(F)c2S1(=O)=O (configuration not stated) 0.622%
O=C(O)CCCCCNc1ncnc2ccc(Br)cc12 1.66%
CCN(CC)S(=O)(=O)c1cc(C(=O)Nc2cc(S(=O)(=O)N3CCOCC3)ccc2N2CCCC2)ccc1F 6.91%
COCCSc1nnc(NC(=O)c2cc(OC)c(OC)cc2[N+](=O)[O-])s1 -2.51%
Cc1ccc(CN2CCN(c3ncccn3)CC2)c(C)c1 4.53%
COCCN1C(=O)C(=O)/C(=C(/O)c2ccc(S(=O)(=O)N3CCOCC3)cc2)C1c1ccc(O)c(OC)c1 (configuration not stated) -1.49%
Clc1ccc(C[n+]2cc(-c3ccc(Cl)cc3)n3c2CCC3)cc1 47.5%
CCCCN1CC(COCc2ccccc2)OCCS1(=O)=O (configuration not stated) 6.74%
CC(C)(C)c1ccc(OC2=CS(=O)(=O)c3ccccc32)cc1 -25.6%
O=c1oc(/C=C/c2ccccc2)nc2ccccc12 -14.4%

inhibition, active:
CC(C)(C)CC(C)(C)NCC(O)COCCOc1ccc(Br)cc1 (configuration not stated) 85.9%
CSc1nnc(NC(=O)c2nc(S(=O)(=O)Cc3ccc(C)cc3)ncc2Cl)s1 62.7%
COc1ccc(NC(=O)/C(Cl)=C(/Cl)S(=O)Cc2ccc(C)cc2)cn1 (configuration not stated) 113%
CCC(C)Cn1c(O)cc2nn(-c3nc4ccccc4s3)c(=O)c-2c1C (configuration not stated) 89%
CCn1c(/C=C/c2ccc([N+](=O)[O-])o2)nc2ccccc2c1=O 75.9%
COc1ccc2nc(N3CCN(C(=O)c4ccc([N+](=O)[O-])o4)CC3)sc2c1 67.3%
Cc1cc(-c2n[nH]c(=S)n2/N=C/C(Br)=C/c2ccccc2)n[nH]1 71.3%
COC(=O)Cc1[nH]n(-c2nc3ccccc3s2)c(=O)c1C(C)=Nc1ccc(OC)cc1 95.4%
COc1cc2c(cc1O)C(SC)=NC(C)(C)C2 73.8%
CCCOc1ccc(C(=O)C(CCC(CNCC)C(=O)c2ccc(OCCC)cc2)CNCC)cc1 (configuration not stated) 102%
CN(C)CCNC(=O)c1ccc(Cl)c2cc3ccccc3nc12 74.8%
CC(=O)Nc1ccccc1Sc1ccc2c3c(cccc13)C(=O)N(c1ccc(C)cc1)C2=O 65.2%
CC(C)CC[n+]1ccn(C2=C([O-])c3ccccc3C(=O)/C2=N\S(=O)(=O)c2ccccc2)c1 91.1%
Cc1ccc(-c2cn3cc(C)ccc3n2)cc1 93.3%
CSc1nc(-c2ccccc2)nc(C(Cl)Cl)n1 87.8%
C[C@@H]1C[C@@H]2O[C@H]2/C=C\C=C\C(=O)Cc2c(Cl)c(O)cc(O)c2C(=O)O1 71.8%
Cc1ccc(-c2nnc(-c3ccc(NC(=O)c4cccs4)cc3)o2)cc1 73.5%
COc1cc(NC(=O)c2[nH]cnc2C(N)=O)cc(C(=O)Nc2cccc(C(F)(F)F)c2)c1 89.9%
